Records with an inconclusive call do not appear. Activity calls are given as the source filed them. Unless noted, calls follow the shape of the full dose curve.
Tests used:
[1] = Nuclear factor erythroid 2-related factor 2/antioxidant responsive element (Nrf2/ARE) small molecule agonists: qHTS cell viability counter screen in human keratinocytes (AID 1919968; active = well fitted curve in the direction sought with a large enough effect in the repeat runs; an effect the other way counts as inactive or inconclusive; also: nearly all actives have a fitted effect of over 55% in size)
Procedure, shortened: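 KeratinoSens HaCaT cells, 1,500/well, preincubated 5 h, then exposed to compounds in DMSO for 23 h at 37 C/5% CO2. Viability read as CellTiter-Fluor fluorescence after 1 h, in the same wells as the ARE-luciferase read.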

[2] = Nuclear factor erythroid 2-related factor 2/antioxidant responsive element (Nrf2/ARE) small molecule agonists: luciferase reporter gene qHTS assay in human keratinocytes (AID 1919969); also: nearly all actives have a fitted effect of over 35% in size; also: potency is read from the fitted curve at half-maximal effect
[3] = biological target: Gonadotropin-releasing hormone receptor (Homo sapiens) (UniProt P30968); test: Human gonadotropin-releasing hormone receptor (GnRHR) small molecule agonists, calcium flux assay in GnRHR-HEK293 cells (AID 1920063); also: nearly all actives have a fitted effect of over 35% in size
Chain of Gonadotropin-releasing hormone receptor (Homo sapiens) (P30968 whole entry, looked up): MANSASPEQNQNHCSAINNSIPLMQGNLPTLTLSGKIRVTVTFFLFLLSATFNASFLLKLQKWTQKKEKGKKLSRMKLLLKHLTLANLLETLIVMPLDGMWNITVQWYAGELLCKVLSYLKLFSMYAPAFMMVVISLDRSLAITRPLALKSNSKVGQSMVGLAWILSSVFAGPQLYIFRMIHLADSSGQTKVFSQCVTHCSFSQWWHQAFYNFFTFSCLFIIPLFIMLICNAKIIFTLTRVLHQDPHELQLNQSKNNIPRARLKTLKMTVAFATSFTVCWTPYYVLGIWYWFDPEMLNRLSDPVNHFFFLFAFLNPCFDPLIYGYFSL
Procedure, shortened: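 HEK293 cells stably expressing human GnRHR were dye-loaded for 1 h at 37 C. Compound was added in agonist mode and fluorescence (Ex/Em 480/540) recorded kinetically for 3 min. Fifteen concentrations, triplicates.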

[4] = biological target: KiSS-1 receptor (Homo sapiens) (UniProt Q969F8); test: Human kisspeptin (KISS1R) small molecule agonists, calcium flux assay in KISS1R-HEK293 cells (AID 1920064; active = well fitted curve in the direction sought with a large enough effect in the repeat runs; an effect the other way counts as inactive or inconclusive)
Chain of KiSS-1 receptor (Homo sapiens) (Q969F8 whole entry, looked up): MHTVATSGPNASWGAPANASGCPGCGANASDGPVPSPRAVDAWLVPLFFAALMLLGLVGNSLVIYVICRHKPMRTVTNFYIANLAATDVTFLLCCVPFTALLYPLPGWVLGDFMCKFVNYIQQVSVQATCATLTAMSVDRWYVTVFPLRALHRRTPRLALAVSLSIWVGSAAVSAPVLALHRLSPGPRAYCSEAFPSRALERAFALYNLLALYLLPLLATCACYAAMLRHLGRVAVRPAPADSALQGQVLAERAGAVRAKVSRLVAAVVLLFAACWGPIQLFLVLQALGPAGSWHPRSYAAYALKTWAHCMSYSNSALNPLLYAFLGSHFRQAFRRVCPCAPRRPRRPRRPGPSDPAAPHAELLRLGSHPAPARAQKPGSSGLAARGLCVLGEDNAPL
Procedure, shortened: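 HEK293 cells stably expressing human KISS1R were loaded with calcium dye for 1 h at 37 C, then given compound; fluorescence (Ex/Em 480/540) was read kinetically for 3 min. Fifteen concentrations, triplicate.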

[5] = G protein-coupled receptor (GPCR) small molecule agonists, calcium flux assay: HEK293 wild type cell line counter screen (AID 1920065)
Procedure, shortened: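 Wild-type HEK293 cells plated 18 h, loaded with calcium dye 1 h at 37 C, then compounds added in agonist mode (ATP as positive control). Kinetic fluorescence Ex/Em 480/540 recorded 3 min at 1 sec intervals; 15 concentrations, triplicate.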

[6] = p53 small molecule agonists, cell-based qHTS assay with human liver microsomes (AID 1963577);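 also: p53 response element beta-lactamase reporter cells with liver microsomes plus NADPH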
Procedure, shortened: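 In this qHTS, p53 response-element beta-lactamase cells receive test compound together with a microsome/NADPH activating system (0.5 mg/mL final each) and are incubated 16 h at 37 C before LiveBLAzer fluorescence detection.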

[7] = p53 small molecule agonists, cell-based qHTS assay with rat liver microsomes (AID 1963578)
Procedure, shortened: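 Agonist mode in p53RE-bla reporter cells, with compounds co-incubated 16 h at 37 C alongside 0.5 mg/mL rat liver microsomes and 0.5 mg/mL NADPH (final), followed by a 2 h LiveBLAzer detection step.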

[8] = p53 small molecule agonists, cell-based qHTS assay with human liver microsomes: qHTS cell viability counter screen (AID 1963579); also: nearly all actives have a fitted effect of over 45% in size
Procedure, shortened: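 Metabolically activated exposure: compounds, human liver microsomes and NADPH (0.5 mg/mL final apiece) were added to p53RE-bla cells seeded 5 h earlier, left 16 h at 37 C, and then assessed for viability by CellTiter-Glo luminescence.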

[9] = p53 small molecule agonists, cell-based qHTS assay: qHTS cell viability counter screen (AID 1963581); also: nearly all actives have a fitted effect of over 45% in size
Procedure, shortened: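 p53RE-bla HCT-116 cells, compounds added 5 h after plating and incubated 16 h at 37 C. Cytotoxicity measured in the same wells as intracellular ATP by CellTiter-Glo luminescence after 30 min at room temperature.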

[10] = biological target: 5-hydroxytryptamine receptor 2A (Homo sapiens) (UniProt P28223); test: 5-hydroxytryptamine receptor 2A (HTR2A) small molecule agonists, cell-based qHTS assay (AID 1963587); also: nearly all actives have a fitted effect of over 30% in size
Chain of 5-hydroxytryptamine receptor 2A (Homo sapiens) (P28223 whole entry, looked up): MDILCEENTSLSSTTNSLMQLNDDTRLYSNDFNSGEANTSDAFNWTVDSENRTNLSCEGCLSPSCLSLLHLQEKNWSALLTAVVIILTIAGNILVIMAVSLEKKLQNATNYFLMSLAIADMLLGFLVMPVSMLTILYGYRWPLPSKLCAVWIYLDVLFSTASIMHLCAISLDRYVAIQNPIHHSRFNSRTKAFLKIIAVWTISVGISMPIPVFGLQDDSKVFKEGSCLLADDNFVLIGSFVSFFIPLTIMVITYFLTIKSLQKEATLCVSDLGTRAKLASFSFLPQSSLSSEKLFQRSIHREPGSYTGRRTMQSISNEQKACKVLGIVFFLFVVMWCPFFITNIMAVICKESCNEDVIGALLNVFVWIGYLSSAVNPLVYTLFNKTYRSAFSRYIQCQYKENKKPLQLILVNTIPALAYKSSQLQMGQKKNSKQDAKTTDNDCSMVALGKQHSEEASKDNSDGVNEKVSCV
Procedure, shortened: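 HTR2A-CHO cells, plated 18 h at 37 C/5% CO2, dye-loaded 1 h at 37 C; compounds in DMSO added by pin tool (agonist mode). Intracellular calcium flux read as kinetic fluorescence on FDSS over 2 min at 1 s intervals.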

[11] = biological target: Muscarinic acetylcholine receptor M1 (Homo sapiens) (UniProt P11229); test: Cholinergic receptor muscarinic 1 (CHRM1) small molecule antagonists, cell-based qHTS assay (AID 1963588); also: nearly all actives have a fitted effect of over 40% in size
Chain of Muscarinic acetylcholine receptor M1 (Homo sapiens) (P11229 whole entry, looked up): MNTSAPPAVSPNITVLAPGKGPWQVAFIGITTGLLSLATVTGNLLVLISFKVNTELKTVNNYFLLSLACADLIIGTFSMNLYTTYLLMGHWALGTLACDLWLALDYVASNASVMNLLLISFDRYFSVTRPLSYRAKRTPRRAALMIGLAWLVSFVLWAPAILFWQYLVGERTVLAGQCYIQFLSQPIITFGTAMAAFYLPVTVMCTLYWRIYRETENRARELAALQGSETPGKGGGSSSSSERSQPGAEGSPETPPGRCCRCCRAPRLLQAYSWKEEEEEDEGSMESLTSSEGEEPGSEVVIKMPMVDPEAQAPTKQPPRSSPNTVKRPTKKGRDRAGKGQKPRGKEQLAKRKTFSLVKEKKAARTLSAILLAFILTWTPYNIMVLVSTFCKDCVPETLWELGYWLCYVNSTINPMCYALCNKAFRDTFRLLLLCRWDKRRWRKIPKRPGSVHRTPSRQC
Procedure, shortened: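 CHRM1-CHO calcium-flux assay, antagonist mode. Cells were seeded 18 h, dye-loaded 1 h at 37 C and given compound for 5 min at RT, then acetylcholine was added at 50nM. FDSS fluorescence was read 3 min; 15 concentrations, three runs.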

[12] = biological target: Muscarinic acetylcholine receptor M1 (Homo sapiens) (UniProt P11229); test: Cholinergic receptor muscarinic 1 (CHRM1) small molecule agonists, cell-based qHTS assay (AID 1963589); also: nearly all actives have a fitted effect of over 35% in size
Procedure, shortened: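 CHO cells stably expressing human CHRM1 were loaded with calcium dye for 1 h at 37 C, then compound was added in agonist mode. Intracellular calcium fluorescence was followed kinetically at 1 s intervals. Fifteen concentrations were tested in three independent runs.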

[13] = cAMP Responsive Elements (CRE) small molecule antagonists, cell-based qHTS assay (AID 1963591; active = well fitted inhibition curve with a large enough effect in the signal ratio in the repeat runs, not every such curve was filed as active; the % refers to the signal ratio)
Procedure, shortened: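 CRE-bla HEK293T cells plated 18 h, then given compound plus NKH477 at 0.25 uM final for 3 h at 37C. Beta-lactamase reporter read with LiveBLAzer B/G FRET substrate after 2 h at room temperature.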

[14] = biological target: Beta-2 adrenergic receptor (Homo sapiens) (UniProt P07550); test: Adrenergic beta2 receptor (ADRB2) small molecule antagonists, cell-based qHTS assay (AID 1963592); also: series mostly up to about 92 µM; nearly all actives have a fitted effect of over 50% in size
Chain of Beta-2 adrenergic receptor (Homo sapiens) (P07550 whole entry, looked up): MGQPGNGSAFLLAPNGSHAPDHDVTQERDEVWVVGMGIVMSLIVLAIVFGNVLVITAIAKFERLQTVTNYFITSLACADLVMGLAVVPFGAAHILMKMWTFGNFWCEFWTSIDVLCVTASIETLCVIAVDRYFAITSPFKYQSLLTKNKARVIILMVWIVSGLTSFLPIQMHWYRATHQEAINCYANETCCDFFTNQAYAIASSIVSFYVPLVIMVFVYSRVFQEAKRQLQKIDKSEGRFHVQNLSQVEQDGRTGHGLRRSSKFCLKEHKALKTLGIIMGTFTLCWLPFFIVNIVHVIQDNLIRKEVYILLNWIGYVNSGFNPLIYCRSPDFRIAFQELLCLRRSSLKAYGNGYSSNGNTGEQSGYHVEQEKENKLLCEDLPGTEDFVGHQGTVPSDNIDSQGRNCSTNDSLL
Procedure, shortened: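 Cells (CHO, stable ADRB2 overexpression) incubated 18-20hr at 37C; compounds added from DMSO; agonist mix (1nM isoproterenol, 100uM IBMX, 25uM Ro-20-1724) added; 0.5hr RT; d2-cAMP and anti-cAMP-cryptate added; 1hr RT; 665/615 nm read.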

[15] = biological target: D(2) dopamine receptor (Homo sapiens) (UniProt P14416); test: Dopamine D2 receptor (DRD2) small molecule agonists, cell-based qHTS assay (AID 1963594); also: nearly all actives have a fitted effect of over 35% in size
Chain of D(2) dopamine receptor (Homo sapiens) (P14416 whole entry, looked up): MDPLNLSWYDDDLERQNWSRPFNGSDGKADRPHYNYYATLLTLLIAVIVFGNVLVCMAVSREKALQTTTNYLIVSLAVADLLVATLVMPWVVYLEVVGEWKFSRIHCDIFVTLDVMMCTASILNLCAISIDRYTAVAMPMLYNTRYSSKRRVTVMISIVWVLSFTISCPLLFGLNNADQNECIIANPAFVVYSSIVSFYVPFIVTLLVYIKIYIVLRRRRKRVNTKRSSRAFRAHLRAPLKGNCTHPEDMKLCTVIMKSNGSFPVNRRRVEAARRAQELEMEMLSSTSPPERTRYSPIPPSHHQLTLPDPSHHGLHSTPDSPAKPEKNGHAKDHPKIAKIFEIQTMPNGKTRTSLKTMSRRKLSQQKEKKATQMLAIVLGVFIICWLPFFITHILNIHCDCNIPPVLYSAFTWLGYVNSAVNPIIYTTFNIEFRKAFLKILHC
Procedure, shortened: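 HEK293 cells stably expressing DRD2 were cultured 24 h at 37 C, then given Ro20-1724 (0.1 mM final) and compounds for 10 min at room temperature. NKH477 (200nM) was then added for 30 min. cAMP was read by HTRF.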

[16] = biological target: D(2) dopamine receptor (Homo sapiens) (UniProt P14416); test: Dopamine D2 receptor (DRD2) small molecule antagonists, cell-based qHTS assay (AID 1963595; active = well fitted inhibition curve with a large enough effect in the signal ratio in the repeat runs, with a control signal flat; the % refers to the signal ratio)
Procedure, shortened: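 In this cell-based antagonist screen, compounds act for 10 min at room temperature before a 30 min challenge with 12 nM quinpirole and 200 nM NKH477. cAMP is quantified by HTRF competition in DRD2-HEK293 cells containing 0.1 mM Ro20-1724.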

[17] = p53 small molecule agonists, cell-based qHTS assay (AID 1963582; active = well fitted activation curve with a large enough effect in the signal ratio in the repeat runs, not every such curve was filed as active; the % refers to the signal ratio)
Procedure, shortened: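 p53RE-bla reporter cells, compounds added in DMSO after 5 h plating, incubated 16 h at 37 C. Beta-lactamase read via 2 h room-temperature LiveBLAzer B/G FRET substrate, fluorescence intensity.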

[18] = cAMP Responsive Elements (CRE) small molecule agonists, cell-based qHTS assay (AID 1963590)
Procedure, shortened: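 CRE-bla HEK 293T cells, 2,000/well in DMEM with 10% dialyzed FBS and 25 mM HEPES, pre-incubated 18 h at 37 C, then exposed to compound 3 h at 37 C. Beta-lactamase reporter read with LiveBLAzer B/G FRET substrate after 2 h at room temperature.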

[19] = biological target: Beta-2 adrenergic receptor (Homo sapiens) (UniProt P07550); test: Adrenergic beta2 receptor (ADRB2) small molecule agonists, cell-based qHTS assay (AID 1963593);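 also: CHO cells stably overexpressing human ADRB2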
Procedure, shortened: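 CHO cells stably over-expressing ADRB2 were plated overnight at 37C, then dosed with compounds plus a stimulation mix containing 100uM IBMX and 25uM Ro-20-1724 for 0.5hr at room temperature. cAMP was measured by HTRF competition, 1hr.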

[20] = biological target: 5-hydroxytryptamine receptor 2A (Homo sapiens) (UniProt P28223); test: 5-hydroxytryptamine receptor 2A (HTR2A) small molecule antagonists, cell-based qHTS assay (AID 1963586); also: nearly all actives have a fitted effect of over 45% in size
Procedure, shortened: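 Antagonist-mode intracellular calcium assay: DOI (4 nM) added after 5 min compound pre-incubation at room temperature to dye-loaded HTR2A-CHO cells. Fluorescence followed for 3 min, sampled every second.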
% is scaled to controls: 0 for no effect and ±100 for the full control effect.

O=C(c1ccccc1)c1ccc(Cl)cc1
inactive: Potency [1] | Potency [3] | outcome [4] | outcome [5] | Potency [6] | Potency [7] | Potency [8] | Potency [9] | Potency [10] | Potency [11] | Potency [12] | Potency [13] | Potency [14] | Potency [15] | Potency [16]
active: Potency [2] 61.1 µM

Nc1[nH]c(=O)ncc1F
inactive: Potency [1] | Potency [2] | Potency [3] | outcome [4] | outcome [5] | Potency [6] | Potency [7] | Potency [8] | Potency [9] | Potency [17] | Potency [18] | Potency [13] | Potency [14] | Potency [19] | Potency [15] | Potency [16]

O=C(Nc1ccc(Cl)c(Cl)c1)C1CC1
inactive: Potency [1] | Potency [2] | Potency [3] | outcome [4] | outcome [5] | Potency [6] | Potency [7] | Potency [9] | Potency [17] | Potency [20] | Potency [10] | Potency [11] | Potency [12] | Potency [18] | Potency [13] | Potency [14] | Potency [15] | Potency [16]

COCC(=O)Nc1c(I)c(C(=O)NCC(O)CO)c(I)c(C(=O)N(C)CC(O)CO)c1I (stereo unspecified)
inactive: Potency [1] | Potency [2] | Potency [3] | outcome [4] | outcome [5] | Potency [6] | Potency [7] | Potency [9] | Potency [17] | Potency [20] | Potency [10] | Potency [11] | Potency [12] | Potency [18] | Potency [13] | Potency [19] | Potency [15] | Potency [16]

COc1ccc(/C=C/S(=O)(=O)NC(=O)c2ccc(C)cc2Cl)cc1
inactive: Potency [1] | Potency [2] | Potency [3] | outcome [4] | outcome [5] | Potency [6] | Potency [7] | Potency [8] | Potency [20] | Potency [10] | Potency [11] | Potency [12] | Potency [18] | Potency [14] | Potency [19] | Potency [15] | Potency [16]

C[C@@H]1CC[C@@]2(OC1)O[C@H]1C[C@H]3[C@@H]4CC[C@H]5C[C@@H](O)CC[C@]5(C)[C@H]4CC(=O)[C@]3(C)[C@H]1[C@@H]2C
inactive: activity change, negative = cytotoxicity [1] -14.4% [at 8.39 µM] | activity, positive = activation [2] -0.515% [at 8.39 µM] | activity change [3] -0.98% [at 5.22 µM, active compounds read high] | activation [4] 0.0336% [at 6.97 µM] | activation [5] 1.09% [at 5.23 µM] | activation [6] 1.05% [at 5.99 µM] | activation [7] 0.138% [at 5.99 µM] | activity change, negative = cytotoxicity [9] -10.7% [at 5.99 µM] | activation [17] -0.0756% [at 5.99 µM] | activity, negative = inhibition [20] 89.9% [at 5.62 µM] | activation [10] -0.761% [at 7.02 µM] | activity, negative = inhibition [11] 4.81% [at 5.58 µM] | activation [12] 0.4% [at 6.97 µM] | activation [18] -0.0414% [at 8.39 µM] | activity change, negative = inhibition [13] 0.931% [at 8.39 µM] | activation [19] 3.94% [at 8.39 µM] | activation [15] -11.7% [at 8.39 µM] | activity change, negative = inhibition [16] -1.11% [at 8.38 µM]

C=C(C)C(=O)OCCOCC
inactive: Potency [1] | Potency [3] | outcome [4] | outcome [5] | Potency [6] | Potency [7] | Potency [9] | Potency [17] | Potency [20] | Potency [10] | Potency [11] | Potency [12] | Potency [18] | Potency [13] | Potency [14] | Potency [15] | Potency [16]
active: Potency [2] 54.7 µM

Source: PubChem BioAssay (Tox21)
